Assay outcomes from PubChem BioAssay.
CHO-K1 Ca antag: M1 antagonist counterscreen hit in parental CHO-K1 cells. ATP-induced calcium, Fluo-8 fluorescence. inhibition, % at 3 µM. 360,000 compounds, 0.6% hits. AID 602250;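 active means inhibition above a per-plate cutoff, the plate's mean sample inhibition plus 3 SD, cut at about 24% in these data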;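 further: 0% = DMSO plus EC80 ATP and 100% = DMSO alone without ATP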
CHRM1 antagonist: human M1 muscarinic receptor antagonists, primary screen, CHO-K1 cells, Fluo-8 calcium fluorescence, 1536-well; inhibition, % at 3 µM; 360,000 compounds, 1.3% hits; CHO-K1 hM1, ACh EC80 antagonist; AID 588852, 2011; Muscarinic acetylcholine receptor M1 (Homo sapiens), P11229;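 active means percent inhibition above its own plate's cutoff, namely the mean of that plate's compound wells plus 3 SD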;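 further: peak over basal fluorescence ratio during 140 s after agonist addition; 0% = ACh EC80 plus DMSO and 100% = DMSO alone without agonist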
Target sequence (P11229 whole entry, looked up): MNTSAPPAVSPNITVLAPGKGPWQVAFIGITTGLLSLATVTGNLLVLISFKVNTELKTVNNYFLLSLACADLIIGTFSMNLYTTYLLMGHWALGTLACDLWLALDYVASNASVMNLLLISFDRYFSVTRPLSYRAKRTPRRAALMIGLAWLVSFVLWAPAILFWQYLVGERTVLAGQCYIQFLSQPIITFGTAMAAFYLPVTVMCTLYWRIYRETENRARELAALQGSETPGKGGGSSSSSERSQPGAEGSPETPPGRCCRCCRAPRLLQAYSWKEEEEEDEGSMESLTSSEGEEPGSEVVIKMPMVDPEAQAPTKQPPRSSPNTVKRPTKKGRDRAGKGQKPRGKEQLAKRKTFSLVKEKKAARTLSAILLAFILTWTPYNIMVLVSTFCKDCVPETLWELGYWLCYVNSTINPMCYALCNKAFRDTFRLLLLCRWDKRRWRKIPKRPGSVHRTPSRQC
CHRM1 agonist: human M1 muscarinic receptor agonists, primary screen, Fluo-8 calcium fluorescence, CHO-K1 cells, HTS; Muscarinic acetylcholine receptor M1 (Homo sapiens), P11229; CHO-K1 hM1, agonist mode; 0% DMSO, 100% acetylcholine EC100; activation, % at 3 µM; 360,000 compounds, 0.33% hits; AID 588814, 2011;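 active means activation above the run's mean compound activation plus 3 SD, cut at about 16% in these data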;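 further: peak over basal fluorescence ratio within a 140 s kinetic read after compound addition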
M1 PAM: human M1 muscarinic receptor positive allosteric modulators, primary screen, CHO-K1 cells, Fluo-8 calcium fluorescence, 1536-well; CHO-K1 hM1, ACh EC20; 0% = ACh EC20, 100% = maximal ACh; activation, % at 3 µM; 360,000 compounds, 0.088% hits; AID 588819, 2011; in the data active means activation above about 19%, passing the limit was not always enough
CHO-K1 Ca ag: counter-screen for M1 agonists: effect in parental CHO-K1 cells; Fluo-8 calcium fluorescence; scaled to maximal ATP response, vehicle zero; activation, % at 3 µM; 360,000 compounds, 0.48% hits; AID 602248, 2012; in the data active means activation above about 15%;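 further: untransfected CHO-K1 host cells lacking M1 receptor as counterscreen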
M1 PAM parental: nonselective calcium activators in parental CHO-K1 cells, primary screen, counter-screen for M1 PAM project, cell-based, Fluo-8 calcium fluorescence, full deck, 1536-well; ATP EC20; 0% at ATP EC20, 100% at ATP max; 360,000 compounds, 0.02% hits; activation, % at 3 µM;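 active means activation above the run cutoff, the mean activation of all test compounds plus 3 SD, cut at about 40% in these data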;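 further: peak over basal fluorescence ratio in a 140 s read after ATP addition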
* marks the source's active call; other numbers are inactive results. In the library only some 2.3% were active in any assay of this set; here they are far more common.

SMILES | CHO-K1 Ca antag | CHRM1 antagonist | CHRM1 agonist | M1 PAM | CHO-K1 Ca ag | M1 PAM parental
CC(=O)Nc1ccc(CN2CCCC(C(=O)c3ccc(C(F)(F)F)cc3)C2)cc1 (stereo not given) | -15 | 51* | -16 | -38 | 3 | 18
O=C(COC(=O)Cc1ccc(Br)cc1)NC1CCCC1 | -20 | -15 | -4 | 6 | 0 | 14
COc1ccc(Cc2nnc(NC(=O)c3ccccc3Cl)s2)cc1OC | -1 | -15 | -2 | 8 | 22* | 16
COc1cc(C2C(C#N)=C(N)Oc3c2oc(CO)cc3=O)ccc1OC(C)C (stereo not given) | -9 | -8 | -4 | 11 | 1 | 14
O=C(c1cc(N2C(=O)C3C4CCC(C4)C3C2=O)ccc1Cl)N1CCN(c2ccccc2)CC1 (stereo not given) | -1 | 7 | -5 | -8 | 23* | 10
CN(CC(=O)O)c1ccc(C(F)(F)F)cc1[N+](=O)[O-] | -10 | 3 | -1 | -8 | 1 | 26
COCCNC(=O)Cc1ccc(F)cc1 | -12 | -13 | -6 | 13 | 0 | 19
COc1ccc(OC)c(C2(O)CSC(=Nc3cccnc3)N2Cc2ccco2)c1 (stereo not given) | -6 | 1 | -2 | 2 | 2 | 7
Oc1ccccc1-c1cc(C(F)(F)C(F)F)[nH]n1 | -11 | 11 | 4 | -13 | 9 | 1
COc1ccccc1Cn1c(C)c(C(=O)NCc2cccc(C)c2)sc1=O | 22 | 1 | -8 | 3 | 0 | 0
CCc1ccc(C(CNC(=O)c2ccc3c(=O)n(-c4ccccc4F)c(=S)[nH]c3c2)N(C)C)cc1 (stereo not given) | 4 | 37* | -5 | -19 | 2 | -3
CC1(C)CC1C(=O)Nc1ccc([N+](=O)[O-])cc1Br (stereo not given) | -2 | -8 | -7 | 13 | 0 | 4
Cc1cc(C)c(S(=O)(=O)NC(CC(=O)O)c2cccc([N+](=O)[O-])c2)c(C)c1 (stereo not given) | 25* | 6 | -5 | -8 | 0 | -14
CC1(C)Cc2c(sc3nc(-c4cccs4)n(N)c(=O)c23)CO1 | -4 | 25 | 2 | -22 | 16* | -13
O=C(NCCCN1CCC(Cc2ccccc2)CC1)c1ccc(CS(=O)c2ccccc2Cl)o1 (stereo not given) | 8 | 50* | -7 | -24 | 2 | -11
CN(c1ccc(F)cc1)S(=O)(=O)c1ccc(Cl)c(C(=O)Nc2ccncc2)c1 | 34* | 34* | 0 | -18 | 10 | -24
CCc1ccccc1-n1c(SCC(=O)N2CCCC2)nnc1-c1ccccn1 | -4 | -7 | -2 | 6 | 1 | 14
CCOc1ccc(-c2cnc3n2CCC3)cc1 | -19 | 1 | -5 | -6 | 0 | 31
Cc1ccc(C(C)C)c(OCCCCCN2CCOCC2)c1 | -17 | 69* | -12 | -36 | 1 | 20
Cc1nnc(NC(=O)CCN2C(=O)C3CC=CCC3C2=O)s1 (stereo not given) | -1 | -7 | -1 | 3 | 0 | 4
O=C(OCc1cn([C@H]2CN(C(=O)c3cccs3)[C@@H](c3ccccc3)C[C@@H]2O)nn1)c1ccccc1 | -13 | -4 | -3 | 3 | 4 | 23
CCc1ccc2oc(-c3ccc(OC)cc3)cc(=Nc3c(C)n(C)n(-c4ccccc4)c3=O)c2c1 | -11 | 47* | -5 | -22 | 3 | 2
O=S(=O)(c1ccc2c(c1)OCCO2)N1CCC(n2nnc3cc(C(F)(F)F)ccc32)CC1 | 17 | 31* | 1 | -10 | 6 | 11
NS(=O)(=O)c1ccc(NC(=S)Nc2ccc(C(=O)N3CCCCC3)cc2)cc1 | 10 | 10 | -3 | -7 | 16* | 17
O=C(CN1CCN(S(=O)(=O)c2ccc(Cl)cc2)CC1)c1ccc(O)c(O)c1 | -12 | -22 | -3 | 27* | 2 | 1
SMILES | CHO-K1 Ca antag | CHRM1 antagonist | CHRM1 agonist | M1 PAM | CHO-K1 Ca ag | M1 PAM parental
Cc1ccsc1C(=O)C1CCCN(Cc2cc(F)ccc2-n2cccn2)C1 (stereo not given) | -17 | 0 | -6 | -2 | 2 | 1
O=C(CCC1CCCN(C2C3CC4CC(C3)CC2C4)C1)NCc1ccc(F)c(F)c1 (stereo not given) | -5 | 43* | -5 | -18 | 0 | 12
CCN(CC)c1ccc2cc(C(C)=O)c(=O)oc2c1 | -2 | -23 | 13 | 1 | 8 | 9
O=C(NCC(c1ccco1)N1CCCC1)c1ccccc1Sc1ccc(C(F)(F)F)cc1[N+](=O)[O-] (stereo not given) | 0 | 95* | -8 | -28 | 1 | 2
N#C/C(=C\c1ccc(O)c([N+](=O)[O-])c1)c1nc2ccccc2s1 | 29* | 18 | 2 | -10 | 14 | -10
O=C(Cc1ccc(Cl)c(Cl)c1)Nc1ccc2[nH]c(=O)[nH]c2c1 | 0 | 4 | -6 | -5 | 0 | 2
CCN(CC)S(=O)(=O)c1cccc(NC(=O)/C=C/c2ccc([N+](=O)[O-])cc2)c1 | -4 | 7 | -2 | -4 | 8 | 9
O=C1CN(CC(=O)Nc2ccc(SC(F)F)cc2)CCN1 | 27* | 10 | -1 | -7 | -1 | -16
COc1ccccc1NC(=O)CSc1nnc2ccccn12 | -13 | -12 | 6 | 25* | 0 | 11
COc1cc2c(cc1OC)CN(C(=S)Nc1ccccc1Cl)CC2 | 9 | 3 | 2 | 0 | 17* | -3
O=C(O)c1nn(CC(=O)N2CCCCCC2)c(=O)c2ccccc12 | 3 | 1 | -2 | 8 | 16* | 2
CCOC(=O)N1CCN(C(=O)c2c[nH]c3ccc(S(=O)(=O)N(C)c4ccccc4C)cc3c2=O)CC1 | 58* | -7 | -2 | 7 | 1 | 6
Cc1cccc(C)c1NC(=O)CN(C)C(=O)CSC(=S)N1CCCC1 | -11 | -6 | 1 | 10 | 2 | 8
CCOC(=O)C1C(=O)C=C(/C=C/c2ccc(N(C)C)cc2)CC1c1ccccc1 (stereo not given) | 14 | 21 | 18* | -7 | 22* | 6
CN(C)CCC=C1c2ccccc2C=Cc2ccccc21 | -20 | 98* | -6 | -25 | 4 | 34
O=C(Nc1ccccc1OC(F)F)c1ccc(N2CCCC2=O)cc1 | -5 | -9 | -2 | 6 | 1 | 19
